Bioassay records from PubChem BioAssay.
The list is not random: actives were taken first. Their share in the collection is about 12%.
HCV inh = HCV inhibition. Huh7.5.1 HCVcc-Cre infection, luciferase reporter, 44 h. AID 651820. Potency, µM (highest dose often 41.8 µM), usual class: inhibitors. actives 3.4% (n = 340,000)
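1,000 cells/well; 4 h culture; + compound; + HCVcc-Cre (~0.5 moi); 44 h; luciferase substrate, RT 15 min; read 15 sec.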
SARS PLpro yeast = SARS-CoV PLP inhibition in yeast; S. cerevisiae expressing SARS-CoV PLpro, growth rescue; Potency, µM (top dose mostly 32.9 µM), most hits filed as activators; actives 0.19% (n = 330,000); calls by dose curve; also: nearly all actives have a fitted effect of over 55% in size
NS1 function inh = influenza NS1 inhibition; Potency, µM (highest dose often 46.1 µM); AID 2326; actives 0.4% (n = 270,000); calls by dose curve; also: actives are rising curves; nearly all actives have a fitted effect of over 50% in size
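OD600 was taken as the measure of yeast growth restored by compound in an NS1-expressing S. cerevisiae strain. Cells had been washed out of glucose medium and diluted 1:100 into galactose -URA medium, pH 6.0.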
Pf growth 48h = P. falciparum growth inhibition at 48 hours (one generation); P. falciparum luciferase growth in erythrocytes, 48 h; Potency, µM (top dose mostly 28.7 µM), actives largely listed as inhibitors; actives 5.9% (n = 310,000); AID 504832
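Luciferase-expressing P. falciparum in infected erythrocytes (2% hematocrit, 0.1% parasitemia final) in RPMI 1640/0.5% Albumax were exposed to compound for 48 hours at 37 C, 5% CO2; growth read as luminescence.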
AMA1-RON2 inh = AMA1-RON2 (P. falciparum) interaction inhibition; AlphaScreen AMA1-biotinylated RON2 peptide binding; Potency, µM (highest dose often 58.2 µM), hits mostly inhibitors; actives 0.2% (n = 360,000); AID 720542; also: nearly all actives have a fitted effect of over 45% in size
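AMA1 (3D7) with his tag at 25 nM final met compounds first, then biotinylated RON2 peptide at 25 nM; detection used donor plus acceptor beads, 10 µg/mL apiece, read by AlphaScreen after 30 min at room temperature.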
Pf growth 96h = P. falciparum growth inhibition at 96 hour, primary screen for plastid delayed-death inhibitors. P. falciparum luciferase reporter growth, 96 h. Potency, µM (highest dose often 28.7 µM), most hits filed as inhibitors. actives 6.9% (n = 320,000). AID 504834
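Erythrocytes infected with luciferase-expressing P. falciparum were dispensed at 2% hematocrit and 0.05% parasitemia (final), then incubated with compounds 96 hours at 37 C in 5% CO2. Luminescence after detection reagent addition reported growth.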
Of the large screens only hits and unclear results are named; the others gave an inactive call. Unless noted, calls follow the shape of the dose curve; as a rule, active = well fitted curve in the direction sought with a large enough effect; inconclusive = small, poorly fitted or top-dose-only effect, or another doubt; inactive = no such curve, though single readings can be large; an effect the other way counts as inactive or inconclusive.

COc1ccccc1NCc1cc(=O)oc2c(C)c(O)ccc12	HCV inh inconclusive, Pf growth 48h 1.65µM, Pf growth 96h 1.85µM
CCCCC(CC)CNC(=O)CN1C(=O)NC2(CCc3ccccc32)C1=O (stereo unspecified)	none
O=C(CNCc1cccc2ccccc12)Nc1ccccc1[N+](=O)[O-]	Pf growth 48h inconclusive, AMA1-RON2 inh inconclusive (no result: NS1 function inh)
O=C(Nc1ccc(Cl)cc1)/C(=C/c1cccc(O)c1)c1nc2ccccc2s1	HCV inh 13µM, Pf growth 48h 9.3µM, Pf growth 96h 4.1µM
Nc1nnc(SCCCC(=O)c2ccc(F)cc2)s1	none
CCOc1ccc(Nc2n[nH]c(=S)s2)cc1	Pf growth 48h inconclusive, Pf growth 96h 2.94µM
CCOC(=O)NN=C1c2ccccc2-c2ccccc21	HCV inh inconclusive, Pf growth 96h 10µM
Cc1ccc(-c2nnc3n2N=C(c2ccccc2Br)CS3)cc1	HCV inh inconclusive, Pf growth 48h 12µM
CCOC(=O)C1(CCOc2ccccc2)CCN(Cc2cnc(SC)nc2)CC1	HCV inh inconclusive, AMA1-RON2 inh inconclusive
Cn1ccc(C(=O)OCC(=O)Nc2ccccc2Cl)n1	HCV inh 3.2µM, Pf growth 96h inconclusive
O=C(c1cccnc1)C1Cc2ccccc2C1=O (stereo unspecified)	Pf growth 48h inconclusive, Pf growth 96h 7.38µM
COc1cccc(-c2nc(-c3ccc(NC(=O)c4ccncc4)cc3)no2)c1	HCV inh inconclusive, Pf growth 96h inconclusive (no result: Pf growth 48h)
CCOc1cc(-n2cnnn2)c(OCC)cc1NC(=O)c1cnccn1	Pf growth 96h 5.2µM
O=S(=O)(c1cccc2nsnc12)N1CCCCC1	HCV inh inconclusive, Pf growth 96h 8.28µM
Cc1c(C(=O)N2CCC(C)(C(=O)NS(=O)(=O)C3CC3)C2)oc2ccccc12 (stereo unspecified)	none (no result: HCV inh, SARS PLpro yeast, NS1 function inh, Pf growth 48h, Pf growth 96h)
Nc1cc(OC(=O)c2ccc(F)cc2)nn1S(=O)(=O)c1ccccc1	none
Cc1nc(NCc2cccnc2)c2c3c(sc2n1)CCCC3	HCV inh 7.08µM, Pf growth 48h inconclusive
COC(=O)c1ccccc1NCc1cc(=O)oc2cc(O)c(O)cc12	none
CCNC(=O)C1(C)CCN(C(=O)c2ccc(-c3ccccc3)cc2)C1 (stereo unspecified)	none (no result: HCV inh, SARS PLpro yeast, NS1 function inh, Pf growth 48h, Pf growth 96h)
COC(=O)C1=C(c2ccc(OC)c(OC)c2)C[C@@H]2CC[C@H]1N2C(=O)NC1Cc2ccccc2C1	Pf growth 48h inconclusive, Pf growth 96h inconclusive (no result: NS1 function inh)
CCCn1c(O)c(/C=C2\C=NN=C2c2ccccc2)sc1=S	HCV inh 10µM, Pf growth 96h inconclusive
Cc1nc2cc(C(F)(F)F)ccc2n1C1CCN(CC(=O)N2CCCC2)CC1	Pf growth 48h inconclusive
CNC(=S)NNC(=O)c1noc(C)c1C(=O)N1CCN(C(c2ccccc2)c2ccccc2)CC1	Pf growth 48h inconclusive (no result: NS1 function inh)
CC(=O)OC[C@H]1O[C@@H](O/N=C(\C)CCN2CCCCc3nc(C)c(C)cc32)[C@H](OC(C)=O)[C@@H](OC(C)=O)[C@@H]1OC(C)=O	none (no result: AMA1-RON2 inh)
O=c1c2c3c(sc2nc(N2CCNCC2)n1CCc1ccccc1)CCCCC3	none
COCCNc1nc(SCC(=O)N2CCN(c3ccccc3OC)CC2)nc2ccccc12	HCV inh 10µM, Pf growth 48h inconclusive
Cc1nnc(NCC=Cc2ccccc2)s1	none (no result: HCV inh, SARS PLpro yeast, NS1 function inh, Pf growth 48h, Pf growth 96h)
Cc1cccc(N=C2NC(=O)/C(=C/c3cccnc3)S2)c1C	Pf growth 48h 13µM, Pf growth 96h inconclusive
COC(=O)C/C=C/[C@@H](C)[C@@H](/C=N/OC[C@H]1O[C@H](c2ccccc2)C=C[C@@H]1Oc1ccc(OC)cc1)NS(=O)(=O)c1ccc(C)cc1	Pf growth 48h 11.7µM, Pf growth 96h 7.38µM (no result: AMA1-RON2 inh)
Cc1cc(C)cc(NCc2cc(=O)oc3cc(-c4ccccc4)c(O)cc23)c1	Pf growth 48h 4.65µM, Pf growth 96h 2.33µM
O=C(CCCSc1nnc(SCCCC(=O)c2ccc(F)cc2)s1)c1ccc(F)cc1	HCV inh 10µM, Pf growth 48h inconclusive, Pf growth 96h inconclusive
COc1ccc(Cc2nc3ccc(C(=O)N(C)C(C)c4ccon4)cc3o2)cc1 (stereo unspecified)	none
CCOc1ccc2nc3cc(N=Nc4ccc(N)nc4N)ccc3c(N)c2c1	HCV inh 11µM, AMA1-RON2 inh inconclusive (no result: SARS PLpro yeast, Pf growth 48h, Pf growth 96h)
CN(C(=O)COC(=O)c1ccccc1C(=O)N1CCN(c2ccccc2)CC1)c1ccccc1	Pf growth 48h inconclusive, Pf growth 96h inconclusive (no result: NS1 function inh)
COCCn1nnnc1CN1CCC(Cc2ccccc2)CC1	AMA1-RON2 inh inconclusive, Pf growth 96h 2.62µM
COc1cccc(-c2cc(C(=O)Nc3ccn(Cc4ccc(C)cc4)n3)no2)c1	HCV inh inconclusive, Pf growth 48h inconclusive (no result: NS1 function inh)
CCCCN(CC)CCNC(=O)c1cc2c(-c3ccccc3F)nn(C)c2s1	HCV inh inconclusive, Pf growth 48h 2.08µM
CC(C)CC(NC(=O)c1cccs1)c1nnc(SCc2ccc(Cl)c(Cl)c2)n1C (stereo unspecified)	HCV inh inconclusive, Pf growth 48h 12µM, Pf growth 96h inconclusive
COc1ccc(CN2CCC(Cc3ccccc3)CC2)cc1OC	HCV inh inconclusive, Pf growth 48h inconclusive
O=C(/C=C/c1cccs1)Nc1ccc(Br)cn1	none
Cn1c(=O)c2ncn(CC(=O)Nc3nc(-c4ccc(Cl)cc4)cs3)c2n(C)c1=O	HCV inh inconclusive (no result: NS1 function inh)
Cc1cc([N+](=O)[O-])c2ccccc2[n+]1[O-]	HCV inh 11µM, Pf growth 48h inconclusive
COc1cccc(OCc2cc(C(=O)N3CCN(C4CCCC4)CC3)no2)c1	Pf growth 96h inconclusive
CS(=O)(=O)N(CC(=O)N1CCC(C(N)=O)CC1)c1cc(C(F)(F)F)ccc1Cl	none
O=C(O)C1=C[C@H](c2ccc(F)cc2)C[C@H](OCCCCO)O1	none
CCOc1cc(N2CCOCC2)c(OCC)cc1NC(=O)COC(=O)/C=C/c1ccc(OC(F)F)cc1	Pf growth 48h inconclusive (no result: NS1 function inh)
Cc1cccc(CSC(Nc2ccc(F)cc2)=C(C#N)C#N)c1	HCV inh 11µM, Pf growth 48h inconclusive, Pf growth 96h inconclusive
COc1cccc(-c2nc(-c3ccc(NC(=O)c4cccs4)cc3)no2)c1	HCV inh inconclusive, Pf growth 96h 4.1µM
COc1ccc(CCNC(=O)CCS(=O)(=O)c2ccc3c(c2)oc(=O)n3C)cc1OC	Pf growth 48h inconclusive, Pf growth 96h 4.15µM
O=C1NC(=Nc2cccc(O)c2)S/C1=C\c1cccnc1	Pf growth 48h inconclusive, Pf growth 96h 6.6µM
CCCOC(=O)c1ccc(Oc2cn[nH]c2-c2ccc(O)cc2O)cc1	HCV inh 8.91µM, Pf growth 48h inconclusive, Pf growth 96h 13.1µM
COc1ccc(CCNC(=O)CCn2cccc2)cc1OC	HCV inh inconclusive
Cc1occc1C(=O)Nc1nnc(-c2cccs2)s1	none
